Source: PubChem
Only some compounds are listed: those with a hit (about 1.6% of all), similar ones and a draw of the others.
KCNQ2 enhance – KCNQ2 (rat) channel potentiation | 0.54% of 310,000 active | B-score at 10 µM | O88943 | CHO-K1 KCNQ2, FluxOR thallium flux fluorescence; active compounds read high;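 active = fluorescence ratio B-score at least 3 SD of library B-scores, with initial fluorescence B-score within 3 of them, cut at about 5.3 in these data; same plate scores as AID 2156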;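 note: B-score of peak minus minimum over baseline fluorescence ratio after K+ and Tl+ stimulus; positive B-score means potentiation of KCNQ2 with more thallium influx and brighter signal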
Target sequence (O88943 whole entry, looked up): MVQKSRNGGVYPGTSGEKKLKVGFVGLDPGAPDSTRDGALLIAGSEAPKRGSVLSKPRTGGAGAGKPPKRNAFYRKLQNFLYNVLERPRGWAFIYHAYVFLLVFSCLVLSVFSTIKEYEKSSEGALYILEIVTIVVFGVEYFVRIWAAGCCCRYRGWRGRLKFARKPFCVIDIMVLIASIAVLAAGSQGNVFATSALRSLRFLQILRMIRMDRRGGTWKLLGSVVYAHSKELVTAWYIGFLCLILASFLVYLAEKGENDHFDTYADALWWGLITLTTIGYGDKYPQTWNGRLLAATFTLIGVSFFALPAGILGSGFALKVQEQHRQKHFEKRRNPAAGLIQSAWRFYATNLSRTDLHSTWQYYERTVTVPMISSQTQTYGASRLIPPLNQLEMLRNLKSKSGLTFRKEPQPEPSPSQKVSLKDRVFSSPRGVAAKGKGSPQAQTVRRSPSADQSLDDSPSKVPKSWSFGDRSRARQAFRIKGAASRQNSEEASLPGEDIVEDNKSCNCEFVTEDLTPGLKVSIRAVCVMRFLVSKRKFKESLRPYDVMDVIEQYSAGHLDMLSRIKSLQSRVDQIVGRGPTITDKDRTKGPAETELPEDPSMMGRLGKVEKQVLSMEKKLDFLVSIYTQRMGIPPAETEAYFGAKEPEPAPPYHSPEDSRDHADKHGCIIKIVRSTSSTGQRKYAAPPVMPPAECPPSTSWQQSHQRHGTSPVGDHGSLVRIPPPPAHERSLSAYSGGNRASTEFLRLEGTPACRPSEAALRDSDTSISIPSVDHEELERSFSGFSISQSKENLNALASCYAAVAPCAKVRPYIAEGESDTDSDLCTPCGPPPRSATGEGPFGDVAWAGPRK
KCNQ2 inh – KCNQ2 (rat) channel inhibition | O88943 | CHO-K1 KCNQ2, FluxOR thallium flux, 20 min; active compounds read low | B-score at 10 µM | 1.1% of 310,000 active | AID 2156;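 active = fluorescence ratio B-score at most minus 3 library SDs, with starting brightness B-score within 2 library SDs, cut at about -5.5 in these data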
An asterisk follows results filed as active; i = inactive; / = no result shown.

SMILES | KCNQ2 enhance | KCNQ2 inh
COc1nnc(-c2ccc(N3CCCCC3)c(NC(=O)C3CCCCC3)c2)c2ccccc12 | -6.2 | -6.2*
Cc1ccc(NC(=O)CSc2ccc3nnc(CCNC(=O)c4ccccc4)n3n2)c(C)c1 | 0.05 | i
CCc1nc2nc(C)c(NS(=O)(=O)c3ccc(C4CCCCC4)cc3)c(=O)n2[nH]1 | 0.81 | i
CC(C)=N/N=C1/NC(=O)C(CC(=O)Nc2cc(Cl)ccc2C)S1 (stereo not given) | 5.8* | i
S=C(Nc1ccccc1)Nc1nccs1 | 6.5* | i
Cc1cc(Cl)ccc1OC(C)C(=O)NCCc1ccc2c(c1)OCCO2 (stereo not given) | / | i
COc1cc(Cl)c(C)cc1NC(=O)CNC(C)c1ccccc1OC (stereo not given) | -5.8 | -5.8*
COC(=O)c1cn(NC(=O)Cc2cccc(C(F)(F)F)c2)c(=O)c2ccccc12 | 3.5 | i
O=C(NNC(=S)NC(=O)C12CC3CC(CC(C3)C1)C2)c1ccncc1 | 0.36 | i
C#CCn1cc(Cl)cc(C(=O)Nc2ccccc2)c1=O | / | i
Cn1cccc1Cc1nnc(SCC(=O)NCc2ccccc2Cl)n1-c1ccc(F)cc1 | -7.2 | -7.2*
Cc1ccc(NC(=O)NC(=O)c2cnccc2C(F)(F)F)c(C)c1 | 0.34 | i
COc1ccccc1C(=O)NCC(=O)OCCCOC(=O)CNC(=O)c1ccccc1OC | 2 | i
Cc1cc(N2CCCCC2)nc(SCC(=O)c2ccccc2)n1 | / | i
CCOc1ccc(S(=O)(=O)Nc2nc3ccccc3nc2Nc2ccc(N3CCOCC3)cc2)cc1 | -5.6 | -5.6*
Cc1cc(C)c2nc(N(CCCN(C)C)C(=O)C3=COCCO3)sc2c1 | / | i
CS(=O)(=O)Nc1ccc(S(=O)(=O)N2CCCCCC2)cc1 | 0.63 | i
C=C1SC(=Nc2c(C)cccc2Cl)N(C(=O)c2sc3ccccc3c2Cl)C12CCCCC2 | / | i
CCN1CCN(CCNC(=O)c2ccc3c(c2)N(Cc2ccc(F)cc2)C(=O)/C(=C/c2ccccc2)S3)CC1 | -6.5 | -6.5*
O=C1c2cccnc2C(Nc2ccc(Br)cc2Br)N1Cc1cccs1 (stereo not given) | 1 | i
O=C(c1cn(-c2ccccc2)nc1-c1ccccc1)n1nnc2ccccc21 | / | i
c1ccc(CNc2ncnc3nc[nH]c23)cc1 | 1.4 | i
COc1ccc(NC(=S)N2CCC(c3ccccc3)C2)cc1 (stereo not given) | 0.91 | i
Cc1ccc(NC(=S)NC(=O)c2ccc(Br)o2)c(C)c1 | 1.9 | i
COc1ccc(C(CC(=O)NCC(OC)OC)NS(=O)(=O)c2ccc(Cl)cc2)cc1 (stereo not given) | 1 | i
SMILES | KCNQ2 enhance | KCNQ2 inh
CCS(=O)(=O)N1Cc2ccccc2CC1C(=O)NCC12CC3CC(CC(C3)C1)C2 (stereo not given) | -7.1 | -7.1*
COc1cc(CNCc2ccc(C)cc2)cc(OC)c1OC | 1.2 | i
CCOC(=O)[C@@H]1[C@H]2COc3ccc(Br)cc3[C@H]2N2C(=O)N(c3cccc(Cl)c3)C(=O)[C@]12C | / | i
COc1ccc(CN2CCN(Cc3cc4ccccc4o3)CC2CCO)cc1C (stereo not given) | / | i
CCCN1CCN(CCCNC(=O)c2ccc(CS(=O)c3ccccc3C)o2)CC1 (stereo not given) | 0.01 | i
Cc1cc(NC(=O)C(C)SCC(=O)Nc2ccccc2C(C)(C)C)no1 (stereo not given) | / | i
COc1ccc(CNC(=O)CN(C)S(=O)(=O)c2ccc(Cl)cc2)cc1 | / | i
Cc1ccccc1-n1nc2c(c1NC(=O)/C=C\c1ccc3c(c1)OCO3)CSC2 | -6.7 | -6.7*
Cc1ccc(-c2nc3ccccc3c(C(=O)NCc3cccs3)c2C)cc1 | -6.6 | -6.6*
CSc1ccc(S(=O)(=O)N2CCC(C(=O)Nc3ccccc3C(F)(F)F)CC2)cc1 | 0.19 | i
Cc1ccc(C23CC4CC(CC(C(N)=O)(C4)C2)C3)cc1 | 2 | i
Cc1oc(-c2nc3ccccc3n2C)cc1C(=O)c1ccccc1 | -6.6 | -6.6*
COc1cc(/C=N/NC(=O)C2CC(=O)N(c3ccc(C)cc3)C2)cc(OC)c1OC (stereo not given) | / | i
CN(C)C1(CNC(=O)C2CCN(S(=O)(=O)c3ccccc3C(F)(F)F)CC2)CCCCC1 | 0.13 | i
COc1cccc(CN(C(=O)c2ccc([N+](=O)[O-])cc2)C2CCS(=O)(=O)C2)c1 (stereo not given) | / | i
CC(=O)c1cccc(OCc2cc(C(=O)NC3CCN(Cc4ccccc4)CC3)no2)c1 | 6.3* | i
O=C(c1cccc(Cl)c1)N1CCC(=O)N(C(COCc2cccc(Cl)c2)Cc2ccccc2)CC1 (stereo not given) | / | i
Cc1ccc(S(=O)(=O)N(C)CC(=O)Nc2nc3ccccc3s2)cc1 | / | i
CCOC(=O)c1c(C)[nH]c(C)c1S(=O)(=O)NCCN1CCN(c2ccccc2F)CC1 | / | i
Cc1cccc(NC(=O)c2cc(-c3ccc(C)s3)nc3ccccc23)n1 | -7.5 | -7.5*
CN1CCN(NC(=O)c2cc(-c3ccc(Br)s3)nc3ccccc23)CC1 | -5.7 | -5.7*
CC1=CC(C)(C)N2C(=O)C3(SCC(=O)N3c3ccc(F)cc3)c3cc(C)cc1c32 (stereo not given) | -6 | -6*
O=C(CN(c1ccc(Cl)cc1)S(=O)(=O)c1ccccc1)N1CCN(c2ccccc2)CC1 | -7.4 | -7.4*
CC1=Nc2ccccc2N=C(NC(=O)CN2CCN(c3ccccc3)CC2)C1c1ccccc1 (stereo not given) | -6.5 | -6.5*
COc1ccc(/C=N/N=C/c2ccc(OC)c(OC)c2)cc1OC | 0.43 | i
SMILES | KCNQ2 enhance | KCNQ2 inh
Cc1cc2nnc(SCC(=O)NCc3ccco3)n2c2ccccc12 | 8.7* | i
CCOC(=O)N1CCN(CC(=O)Nc2sc(CC)cc2C(=O)c2ccc(OC)cc2)CC1 | -5.9 | -5.9*
CN(C)/C=C1/N=C(c2ccccc2)OC1=O | 1.4 | i
CCOC(=O)c1cccc(NC(=O)COc2nsnc2N2CCOCC2)c1 | 1.5 | i
CCN1C(=NCCc2ccccn2)N[C@@H](c2cccc(F)c2)C(C(=O)OC)=C1C | 0.23 | i
COc1ccc(-n2cc(-c3ccccc3)c3c(N4CC(C)OC(C)C4)ncnc32)cc1 (stereo not given) | / | i
COC(=O)c1sc(NC(=S)NC(=O)c2ccc(F)cc2)nc1C | 2.3 | i
O=C(CN1CCc2cc3c(cc2C1)OCCCO3)Nc1cccc(Br)c1 | / | i
COc1ccccc1CNC(=O)c1cc(-c2ccccc2)nn1CC1CC(c2cccnc2)=NO1 (stereo not given) | -6.1 | -6.1*
CC(=O)N(Cc1ccco1)c1nc(C(=O)Nc2ccc(Cl)cc2)c(C)s1 | / | i
COC(=O)CCCNC(=O)c1ccccn1 | 0.24 | i
Cc1ccc(C(=O)CCS(=O)(=O)c2ccc(F)cc2)cc1 | -6.3 | -6.3*
COC(=O)C(C(=O)Nc1ccccc1C)C1CCCCCC1 (stereo not given) | / | i
O=C(CN1CCc2ccccc2C1)Nc1ccc(F)cc1F | / | i
CC(C)c1ccc(C(=O)N(c2ccccn2)C(C)c2ccco2)cc1 (stereo not given) | / | i
O=C(NCc1ccco1)c1nc2nc(-c3cccs3)cc(C(F)(F)F)n2n1 | 0.75 | i
N/C(=N\OC(=O)CCC1CCCC1)c1cccc([N+](=O)[O-])c1 | 5.8* | i
O=C(CNC(=O)c1ccc(Cl)cc1Cl)OCCCn1c(=O)[nH]c2ccccc21 | 0.06 | i
Cc1ccc(F)cc1NC(=O)CCOc1ccccc1 | / | i
O=C(CCC(=O)N(CC(=O)NC1CCCC1)c1ccccc1F)Nc1nccs1 | 0.14 | i
Cc1nc(Oc2ccc(S(=O)(=O)N3CCOCC3)cc2Cl)c2c3c(sc2n1)CCCC3 | / | i
CN(C1=C(NC(=O)c2ccccc2)C(=O)c2ccccc2C1=O)C1CCS(=O)(=O)C1 (stereo not given) | 3.5 | i
